# Hits are enriched below; roughly 21% of the tested compounds scored in any of these assays.
# D3 antag: D3 dopamine receptor (human) antagonism; D3R cells, DiscoveRx beta-arrestin luminescence, antagonist mode; active compounds read low; actives 2.5% (n = 360,000); max response, negative = inhibition, %; in the data active = max response below about -50%; inconclusive = no clear call, values can overlap the other calls; also: % is scaled to controls: 0 for no effect and ±100 for the full control effect
# Target sequence (P35462 whole entry, looked up): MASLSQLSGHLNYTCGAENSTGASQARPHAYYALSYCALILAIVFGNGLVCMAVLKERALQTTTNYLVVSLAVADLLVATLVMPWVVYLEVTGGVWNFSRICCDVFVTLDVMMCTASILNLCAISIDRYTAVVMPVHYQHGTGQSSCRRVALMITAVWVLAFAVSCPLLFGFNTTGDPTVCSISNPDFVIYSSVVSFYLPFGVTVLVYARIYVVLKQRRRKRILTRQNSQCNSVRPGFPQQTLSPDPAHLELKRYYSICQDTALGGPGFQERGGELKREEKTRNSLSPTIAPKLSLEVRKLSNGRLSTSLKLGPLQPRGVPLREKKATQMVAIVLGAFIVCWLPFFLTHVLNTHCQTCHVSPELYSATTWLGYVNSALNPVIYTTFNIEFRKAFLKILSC
#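 Cells expressing the human receptor were seeded at 1500 cells/well, incubated overnight at 37 degrees C in 5% CO2, then exposed to library compounds with dopamine controls for 90 minutes at 37 degrees C before luminescent detection.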
# TDP1 cell noCPT: qHTS for Inhibitors of human tyrosyl-DNA phosphodiesterase 1 (TDP1): qHTS in cells in absence of CPT; DT40 Tdp1-/- hTDP1 cells, no CPT, ATP luminescence, 48 h; Potency, µM (titrated, usually from 46.2 µM), without a hit: top-dose activity change, negative = growth inhibition, hits mostly inhibitors; actives 15% (n = 420,000); also: potency is read from the fitted curve at half-maximal effect; % is scaled to controls: 0 for no effect and ±100 for the full control effect; nearly all actives have a fitted effect of over 55% in size
#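 Luminescent ATP content (CellTiter-Glo) served as the growth readout. Knockout chicken DT40 cells expressing human TDP1 were exposed to compounds without camptothecin for a minimum 48 hr at 37 °C.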
# TDP1 cell CPT: growth inhibition of DT40 Tdp1-/-;hTDP1 cells with camptothecin (screen for TDP1 inhibitors). chicken DT40 Tdp1-/-;hTDP1 cells + 20 nM CPT, ATP luminescence, 48 h. Potency, µM (doses to about 46.2 µM), without a hit: top-dose activity change, negative = growth inhibition, usual class: inhibitors. actives 12% (n = 420,000); also: potency is read from the fitted curve at half-maximal effect; % is scaled to controls: 0 for no effect and ±100 for the full control effect; nearly all actives have a fitted effect of over 55% in size
#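 Chicken DT40 Tdp1-/- cells complemented with human TDP1, 400 cells/well, exposed to compounds plus 20 nM camptothecin for at least 48 h at 37 C; viability read as ATP content by CellTiter-Glo luminescence.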
# DRD3 agonist: activates the human D3 dopamine receptor | actives 0.58% (n = 410,000) | max activation, % | P35462 | D3R DiscoveRx beta-arrestin cells, luminescence, 90 min | AID 652048; in the data active = max activation above about 30%; also: 0% is about no effect
#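 Agonist-mode cell screen: cells plated at 1500/well and incubated overnight at 37 °C, then exposed to library compounds for 90 min at 37 °C. Detection reagent was added for 30–60 min at room temperature, and luminescence was read.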
# ClpP mod: qHTS Assay for Activators of ClpP; Potency, µM (titrated, usually from 57.5 µM), for inactives: at the top dose activity change, negative = active; AID 651965, 2013; ATP-dependent Clp protease proteolytic subunit (Bacillus subtilis (strain 168)), P80244; purified B. subtilis ClpP, FRET peptide cleavage, 20 min; actives 1.9% (n = 340,000); active = well fitted falling curve with a large enough effect; inconclusive = small, poorly fitted or top-dose-only effect; inactive = no such curve, though single readings can be large or run the other way; also: potency is read from the fitted curve at half-maximal effect; the source files actives as falling curves though it sought activators and does not explain the sign; nearly all actives have a fitted effect of over 65% in size
# Target sequence (P80244 whole entry, looked up): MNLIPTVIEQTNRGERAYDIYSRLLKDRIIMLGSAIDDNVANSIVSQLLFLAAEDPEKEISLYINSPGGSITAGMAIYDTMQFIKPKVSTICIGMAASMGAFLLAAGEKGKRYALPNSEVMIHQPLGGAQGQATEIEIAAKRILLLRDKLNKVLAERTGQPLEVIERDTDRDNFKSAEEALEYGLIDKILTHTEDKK
#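 ClpP 10 microg/mL final, pH 8 Tris/KCl buffer with BSA, glycerol, Tween-20; compound pinned in; FRET-FV substrate; RT 20 min; Ex320/Em430; ΔFRET vs ADEP 5.8 microM, DMSO, no enzyme.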
# IL1B secr inh: inflammasome signaling inhibition, IL-1 beta readout; THP-1 LPS/ATP IL-1B secretion, AlphaLISA, 16 h; active compounds read low; activity change, % at 57.5 µM; actives 4.7% (n = 360,000); in the data active = activity change below about -50%; inconclusive = mostly about -30% to -49%; also: % is scaled to controls: 0 for no effect and ±100 for the full control effect
#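 Secreted IL-1B measured by AlphaLISA bead assay after 16 h compound exposure of THP-1 cells; compounds (final up to 57.5 uM) added 1 h before LPS (250 ng/mL) and ATP (1.25 mM) stimulation; lower signal means less secretion.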
# Starred values were filed as active, the others as inactive; ? = inconclusive; . = no result given. Unless noted, calls follow the shape of the dose curve; as a rule, active = well fitted inhibition curve with a large enough effect; inconclusive = small, poorly fitted or top-dose-only effect; inactive = flat fitted curve, though single readings scatter.
SMILES,D3 antag,TDP1 cell noCPT,TDP1 cell CPT,DRD3 agonist,ClpP mod,IL1B secr inh
Cc1ccc(C(=O)CSc2nnc3c4ccccc4nc(C(C)(C)C)n23)cc1,-12,12µM*,?,6,.,-13
CCC(C)NC(=O)c1nn(-c2ccc(C)cc2)nc1CO (stereo unspecified),.,-10%,4%,9,?,.
COc1ccc(-n2nc3ccc(NC(=O)c4c(OC)cccc4OC)cc3n2)cc1,.,15µM*,16µM*,0,31%,.
COc1cc(-c2cc(OC)c3c(C)oc(C)c3c(=O)c2)ccc1OC(=O)c1ccccc1C,.,8.2µM*,5.2µM*,-2,0%,.
O=C(NC1CCCC1)C(C1CC1)n1c(C2CC2)nc2ccccc21 (stereo unspecified),13,-18%,8%,-9,2%,-28
O=C(O)CN1CCN(Cc2ccccc2)C1=O,7,-7%,-10%,5,1%,11
O=C(CN(C(=O)c1csnn1)c1ccccc1F)NCc1ccccc1,8,-5%,4%,1,.,0
C/C(CCc1ccccc1)=N\NC(=S)NCCc1ccccc1,-25,13µM*,?,-6,.,12
COc1ccc(N2CCN(C(=O)CSc3nc4c(c(=O)n(C)c(=O)n4C)n3C(C)C)CC2)cc1,-7,?,18µM*,-9,-2%,-21
COc1ccc(-n2nc(C(=O)O)c(=O)n(C)c2=O)cc1,.,?,-3%,7,4%,.
CC[C@@]1(C(=O)OC)N[C@H](CN(C)C(=O)c2ccc(C)cc2)[C@@H]2C(=O)N(C)C(=O)[C@@H]21,10,0%,2%,6,1%,16
COc1ccccc1N1CCN(C(=O)c2cc(C(C)(C)C)oc2C)CC1,-14,21µM*,?,-18,.,-60*
COc1ccc(-c2noc(CN(C(=O)c3ccc(C)cc3C)C(C)C)n2)cc1,.,15µM*,23µM*,-8,-1%,.
Cc1cc(C(=O)COc2cccnc2[N+](=O)[O-])c(C)n1-c1ccccc1F,16,9.2µM*,18µM*,3,0%,-5
CNC(=O)CN(Cc1ccccc1)S(=O)(=O)c1ccccc1,7,0%,5%,5,0%,-7
O=c1c2cc([N+](=O)[O-])ccc2sn1-c1ccccc1,-94*,2.9µM*,4.6µM*,-19,-3%,15
CC(O)c1cccc(NC(=O)CC(c2ccccc2)c2ccccc2)c1 (stereo unspecified),-14,9.2µM*,9.2µM*,-4,1%,-6
CC(c1ccccc1)N(CC(=O)NC1CCCCC1)S(=O)(=O)c1cccc(C(F)(F)F)c1 (stereo unspecified),-25,16µM*,?,-13,0%,-62*
CC(C)NC(=O)N(C)C[C@H]1OCc2cnnn2CCCC(=O)N([C@H](C)CO)C[C@H]1C,8,4%,12%,3,2%,22
O=S(=O)(c1ccc(-c2csc(Nc3ccc(F)cc3)n2)cc1)N1CCCC1,13,12µM*,12µM*,9,20µM*,1
O=C(Nn1cnnc1)c1cc(-c2cccc(Br)c2)nc2ccccc12,8,6%,-28%,-1,-11%,-7
CCOC(=O)c1c(C)oc2nc(C)nc(NCC3CCN(Cc4cccc(Cl)c4)CC3)c12,.,-19%,-21%,-15,1%,.
COc1ccc(N2C(=O)c3ccccc3NC2c2ccccc2O)cc1 (stereo unspecified),-4,-1%,-12%,-1,-16%,-18
O=C(COc1ccc([N+](=O)[O-])cc1)NCC1(N2CCOCC2)CCCCC1,.,?,-29%,3,-5%,.
CCN(CC)CCNC(=O)c1ccc(NC(=O)c2cc(S(=O)(=O)N3CCCCC3)ccc2N2CCOCC2)cc1,-13,-16%,-17%,-11,3%,14
SMILES,D3 antag,TDP1 cell noCPT,TDP1 cell CPT,DRD3 agonist,ClpP mod,IL1B secr inh
COc1ccc(OC)c(NC(=O)CN(C)S(=O)(=O)c2ccc3[nH]c4c(c3c2)CCCC4)c1,.,21µM*,18µM*,-1,?,.
CCC1CN(C(=O)N2CCC(C(=O)NCCc3ccc(C)cc3)CC2)c2ccccc2O1 (stereo unspecified),.,21µM*,?,9,1%,.
C/C(=N\O)c1ccc(OCC(=O)N2CCCCC2)cc1,.,-7%,-4%,-10,.,.
CNc1ncnc2c1ncn2[C@H]1CN(Cc2ccco2)C[C@@H](CO)O1,0,-12%,1%,-8,-1%,33
Nc1[nH]c(C(=O)c2ccccc2)c(-c2ccc(Cl)cc2)c1C(=O)NCCc1c[nH]c2ccccc12,6,?,?,1,-17%,0
COc1ccc(-c2nc3c(c4nnc(SC(C)C(=O)Nc5ccccc5)n24)COC(C)(C)C3)cc1 (stereo unspecified),4,-3%,0%,1,-1%,9
CC(=O)NC(c1ccccc1)c1cc(Cl)c2cccnc2c1O (stereo unspecified),?,?,?,-11,.,87
Cc1ccccc1NC(=O)CSc1nc2ccc(NC(=O)c3ccco3)cc2s1,.,21µM*,16µM*,2,?,.
CCCCCC(C)NC(=S)NC(=O)c1cc(S(=O)(=O)N2CCOCC2)ccc1C (stereo unspecified),10,?,?,3,?,-1
CN1CCN(C2=Cc3cc(Cl)ccc3Sc3cc(F)ccc32)CC1,-8,29µM*,?,-19,-1%,-100*
Cc1nc2sc(C)c(C)n2c(=O)c1S(=O)(=O)N1CCN(c2ccccc2F)CC1,.,?,-28%,4,?,.
O=C(Nc1ccc(S(=O)(=O)Nc2ccccc2)cc1)C1COc2ccccc2O1 (stereo unspecified),-23,21µM*,16µM*,-7,0%,-69*
CCC1CN(C(=O)N2CCC(C(=O)NCCc3ccccc3)CC2)c2ccccc2O1 (stereo unspecified),3,8.2µM*,?,2,-1%,10
COC(=O)C(=Cc1ccc(OCc2ccc([N+](=O)[O-])cc2)c(OC)c1)C(=O)OC,-4,13µM*,9.2µM*,-13,-6%,-92*

# High-throughput results (PubChem BioAssay)
